Measurements taken from PubChem BioAssay (NCATS).
Results filed as inconclusive are left out. The source made the active and inactive calls. The call rests on the fitted dose curve; in most records, active means well fitted curve in the direction sought with a large enough effect; inconclusive means small, poorly fitted or top-dose-only effect, or another doubt; inactive means no such curve, though single readings can be large; an effect the other way counts as inactive or inconclusive.

What was measured:
HACAT = experiment: qHTS assay to identify novel small-molecules to repurpose for Merkel cell carcinoma treatment (AID 1296009); details: MCC and control cell lines, CellTiter-Glo viability, 72 h; at 44.8 µM (top of the series) unless noted; further: nearly all actives have a fitted effect of over 60% in size; further: potency means the concentration at half of the fitted maximal effect
How it was run: (§1)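 Cells were treated for 72 hr at 37 degree celsius with compounds in 8- or 11-point dose response. Viability was read by CellTiter-Glo luminescence, normalized to no-cell (cytotoxicity) and DMSO controls.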

MCC-13 = experiment: as above; details: MCC and control cell lines, CellTiter-Glo viability, 72 h; series mostly up to 46 µM
How it was run: as §1

MCC-26 = experiment: as above; details: MCC and control cell lines, CellTiter-Glo viability, 72 h; series mostly up to 46 µM
How it was run: as §1

MKL-2 = experiment: as above; details: MCC and control cell lines, CellTiter-Glo viability, 72 h; series mostly up to 46 µM
How it was run: as §1

UISO = experiment: as above; details: MCC and control cell lines, CellTiter-Glo viability, 72 h; series mostly up to 46 µM
How it was run: as §1

C33A = experiment: Primary qHTS to identify gynecologic anti-cancer compounds using libraries of approved drugs and bioactive compounds (AID 1345084); details: Gynecologic cancer cell panel viability, ATPlite luminescence, 48 h; series mostly up to 57.5 µM; further: nearly all actives have a fitted effect of over 55% in size
How it was run: (§2)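 Five-concentration response, 48 h; readout is ATP-driven luciferase luminescence.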

CAOV3 = experiment: as above; details: Gynecologic cancer cell panel viability, ATPlite luminescence, 48 h; series mostly up to 57.5 µM
How it was run: as §2

CASKI = experiment: as above; details: Gynecologic cancer cell panel viability, ATPlite luminescence, 48 h; series mostly up to 57.5 µM
How it was run: as §2

Es-2 = experiment: as above; details: Gynecologic cancer cell panel viability, ATPlite luminescence, 48 h; series mostly up to 57.5 µM
How it was run: as §2

HeLa = experiment: as above; details: Gynecologic cancer cell panel viability, ATPlite luminescence, 48 h; series mostly up to 57.5 µM
How it was run: as §2

Hek293T = experiment: as above; details: Gynecologic cancer cell panel viability, ATPlite luminescence, 48 h, control line for the selectivity index; series mostly up to 57.5 µM
How it was run: as §2

JEG-3 = experiment: as above; details: Gynecologic cancer cell panel viability, ATPlite luminescence, 48 h; series mostly up to 57.5 µM
How it was run: as §2

OV90 = experiment: as above; details: Gynecologic cancer cell panel viability, ATPlite luminescence, 48 h; series mostly up to 57.5 µM
How it was run: as §2

PA-1 = experiment: as above; details: Gynecologic cancer cell panel viability, ATPlite luminescence, 48 h; series mostly up to 57.5 µM
How it was run: as §2

SKOV3 = experiment: as above; details: Gynecologic cancer cell panel viability, ATPlite luminescence, 48 h; series mostly up to 57.5 µM
How it was run: as §2

Tov-21-G = experiment: as above; details: Gynecologic cancer cell panel viability, ATPlite luminescence, 48 h; series mostly up to 57.5 µM
How it was run: as §2

MKL-1 = experiment: qHTS assay to identify novel small-molecules to repurpose for Merkel cell carcinoma treatment (AID 1296009); details: MCC and control cell lines, CellTiter-Glo viability, 72 h; series mostly up to 46 µM; further: nearly all actives have a fitted effect of over 60% in size; further: potency means the concentration at half of the fitted maximal effect
How it was run: as §1

WaGa = experiment: as above; details: MCC and control cell lines, CellTiter-Glo viability, 72 h; series mostly up to 46 µM
How it was run: as §1

Measured: Potency

CC(=O)OC/C=C(C)/C=C/C=C(C)/C=C/C1=C(C)CCCC1(C)C
active: MKL-2 3.76 µM
not listed: MKL-1 | WaGa
inactive: all other assays above

O=C1Cc2cc(Cl)ccc2N1
not listed: MKL-2 | UISO | HeLa
inactive: all other assays above

O=C(COCCOCCOCC(=O)Nc1c(I)cc(I)c(C(=O)O)c1I)Nc1c(I)cc(I)c(C(=O)O)c1I
not listed: CAOV3
inactive: all other assays above

C[N+]1(C)CCC(OC(=O)C(O)(c2ccccc2)C2CCCC2)C1 (stereo not drawn)
not listed: CAOV3
inactive: all other assays above

CC(C(=O)O)c1ccc(/C=C2\CCCCC2=O)cc1 (stereo not drawn)
not listed: SKOV3
inactive: all other assays above

Cc1cc(O)c2c(O)c3c(O)cccc3cc2c1
not listed: SKOV3
inactive: all other assays above

COCCOCC(OC)OC
not listed: CAOV3
inactive: all other assays above

Cc1ccc(O)cc1
not listed: SKOV3
inactive: all other assays above
